Among all 340,000 compounds or so, fewer than 10 were called active. Calls come from the whole dose curve; as a rule, active = well fitted inhibition curve with a large enough effect in the main read-out, with a control signal flat (not every such curve was filed as active); inconclusive = small, poorly fitted or top-dose-only effect, or effect the other way, or a change in a side signal; inactive = no such curve, though single readings can be large or run the other way. A selection follows.
Each molecule was assayed against Tumor susceptibility gene 101 protein (Homo sapiens) (UniProt Q99816) (assay: qHTS Assay for Iinhibitors of HIV-1 Budding by Blocking the Interaction of PTAP/TSG101). Conditions: Fluorescence polarization, FITC-PTAP peptide / Tsg101 binding; series mostly up to 115 µM; activity change, negative = inhibition: at the top concentration.
From the text: NIH Molecular Libraries Probe Production Network [MLPCN] NIH Chemical Genomics Center [NCGC] MLPCN Grant: 1 R03 MH087464-01A1 PI Name: Dr. Eric Freed, NCI NCGC Assay Overview: Stages of the HIV-1 replication cycle, specifically virus assembly and release, provide underexploited targets for the development of novel antiviral inhibitors. The late stages of HIV-1 replication are mediated by the Gag precursor protein, Pr55Gag. Expression of Pr55Gag is both necessary and sufficient for the production of virus-like particles from Gag-expressing cells. The Gag protein hijacks key host proteins involved in endocytic machinery of the host cell to promote endosomal processing and viral budding. The budding process requires a direct interaction between a […] (PTAP) motif in the p6 domain of Gag and the cellular endosomal sorting protein known as Tsg101. In this way, the Gag PTAP motif promotes the host cells to recruit viral particles to the plasma membrane where the new viral particles are released, effectively turning the host cells into viral factories. A fluorescence anisotropy assay has been developed to quantitatively measure the PTAP-Tsg101 interaction which can be used to screen for inhibitors of this interaction.
NCGC Assay Protocol Summary: Two uL of the Tsg101 binding domain in buffer (10 mM HEPES pH 7.5; 0.15 M NaCl, 0.01% Tween 20; 3 mM EDTA;0.1 mM TCEP) was dispensed into Greiner black MB 1536-well plates (final concentration 10 uM). Then, 23 nL of compounds or DMSO were delivered to each well using a pin tool. Finally, 2 uL of a FITC-labeled peptide containing the PTAP motif (1) in the same buffer was dispensed (50 nM final concentration) and the binding was allowed to proceed for 20 min. at r.t. Fluorescent polarization was determined using FITC excitation and polarized emission filters on a Perkin Elmer Viewlux. Keywords: Tsg101, PTAP, Gag, HIV, fluorescent polarization, MLSMR, MLPCN, NIH Roadmap, qHTS, NCGC
Note: % of control where 0% means no effect.

Chain of Tumor susceptibility gene 101 protein (Homo sapiens) (Q99816 whole entry, looked up): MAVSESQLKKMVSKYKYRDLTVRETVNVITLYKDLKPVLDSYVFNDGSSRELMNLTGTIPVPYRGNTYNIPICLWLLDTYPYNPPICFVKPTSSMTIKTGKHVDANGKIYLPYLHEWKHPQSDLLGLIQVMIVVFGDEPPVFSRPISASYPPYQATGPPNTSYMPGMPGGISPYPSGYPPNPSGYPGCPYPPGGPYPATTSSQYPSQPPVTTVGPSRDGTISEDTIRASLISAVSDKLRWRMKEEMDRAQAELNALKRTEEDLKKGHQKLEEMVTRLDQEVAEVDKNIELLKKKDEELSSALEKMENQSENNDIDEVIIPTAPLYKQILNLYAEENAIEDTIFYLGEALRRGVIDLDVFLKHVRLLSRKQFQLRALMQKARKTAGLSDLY

| SMILES | activity change, negative = inhibition |
| --- | --- |
| Cc1cccc(-n2c(Cc3cc(=O)[nH]c(=O)[nH]3)nnc2SC(C)C)c1 | -3.65% (inactive) |
| Cc1ccccc1C(=O)N1CCC(C(=O)Nc2ccc(S(=O)(=O)N(C)C(C)C)cc2)CC1 | -5.76% (inactive) |
| Cc1no[n+]([O-])c1COc1ccccc1/C=C1\NC(=S)NC1=O | -1.51% (inactive) |
| Cc1coc2cc3oc(=O)c(CCC(=O)O)c(C)c3cc12 | -1.58% (inactive) |
| CC(C)Cc1nnc(N)s1 | 0.822% (inactive) |
| Cc1ccc2c(c1)N(CC(=O)NCCCN1CCCCC1)C(=O)c1cccnc1O2 | -3.98% (inactive) |
| CC1CC(C)CN(C(=O)CCNC(=O)Cn2cnc3ccccc3c2=O)C1 (stereo not drawn) | -3.52% (inactive) |
| O=C(Cc1ccc(S(=O)(=O)N2CCOCC2)s1)NCCOc1ccccc1F | -3.13% (inactive) |
| O=C(COc1ccc2c(c1)CCC2)N1CCN(c2ccc(F)cc2)CC1 | -4.81% (inactive) |
| CN(C)c1ccc(Nc2c3c4c(cccc4n(C)c2=O)C(=O)c2ccccc2-3)cc1 | -12.6% (inactive) |
| CC(Cc1cccs1)NC(=O)c1cccc(Cl)c1 (stereo not drawn) | -2.64% (inactive) |
| O=C(Cc1ccc([N+](=O)[O-])cc1)NCCc1ccc2c(c1)OCO2 | 0.815% (inactive) |
| CCC(CC)C(=O)Nc1c2c(nn1-c1ccc(C)cc1)CS(=O)(=O)C2 | -0.386% (inactive) |
| CCCC1(C(=O)OCC)NC(c2ccc(N(C)C)cc2)C2C(=O)N(c3ccc4c(c3)OCCO4)C(=O)C21 (stereo not drawn) | -5.54% (inactive) |
| COc1cc2c(cc1CNC[C@H]1O[C@@H](n3cnc(C(N)=O)n3)[C@H](O)[C@@H]1O)OCO2 | -0.393% (inactive) |
| COc1ccc(/C=C/C2=CC(C)(C)NC(=S)N2)c(OC)c1 | -5.34% (inactive) |
| O=C(NC1CCN(C(=S)Nc2ccc(Cl)cc2)CC1)C1CCCCC1 | -2.49% (inactive) |

| SMILES | activity change, negative = inhibition |
| --- | --- |
| N#CC1(NC(=O)COC(=O)CSc2ccc(F)cc2)CCCCC1 | -0.309% (inactive) |
| CC(=O)c1ccc(Cc2ncc(C(F)(F)F)cc2Cl)s1 | -2.94% (inactive) |
| COc1ccc(-c2cc(C(F)(F)F)n3nc(C(=O)N4CCOCC4)c(Cl)c3n2)cc1 | -1.7% (inactive) |
| Cc1ccsc1C1C(C#N)=C(N)OC2=C1C(=O)CC(C)C2 (stereo not drawn) | -6.04% (inactive) |
| O=[N+]([O-])c1cccc(S(=O)(=O)N2CCCCCC2)c1 | -4.08% (inactive) |
| CC(C)c1ccc(S(=O)(=O)N2CCC3(CC2)OCCO3)cc1 | 5% (inactive) |
| O=C(CN1C(=O)NC2(CCCC2)C1=O)NCC1CCCO1 (stereo not drawn) | -0.821% (inactive) |
| NC(=O)c1ccc(CN2CCC(Cc3ccccc3)CC2)cc1 | -4.25% (inactive) |
| O=C(N/C(=C\c1ccc(O)cc1)C(=O)N1CCCCC1)c1ccccc1 | -4.56% (inactive) |
| O=C(O)C1C2C=CC(O2)C1C(=O)NCCc1cccc(Cl)c1 (stereo not drawn) | -2.45% (inactive) |
| CC1=C(C(=O)N(C)C)C(c2ccccc2OC(F)F)NC(=O)N1 (stereo not drawn) | -2.19% (inactive) |
| Cn1c2ccc(F)cc2c2nnc(NN)nc21 | -1.99% (inactive) |
| CC(C)Oc1ccc(CCc2n[nH]c(=S)n2Cc2ccccc2)cc1 | -8.46% (inactive) |
| CCc1nnc(NC(=O)CSc2nc3ccccc3c(=O)n2CCCOC)s1 | -4.64% (inactive) |
| O=C(Nc1ccc(-n2cccn2)cc1)C1CCN(Cc2ccsc2)CC1 | -0.259% (inactive) |
| CCOC(=O)C1Nc2ccc(C(F)(F)F)cc2C2C=CCC12 (stereo not drawn) | -7.44% (inactive) |

Source: PubChem BioAssay AID493005 (National Center for Advancing Translational Sciences (NCATS), 2010)
